Screening results as filed in PubChem.
Most compounds without a hit are left out; they make up all but 5.7% or so of the library.
GRIN3A LBD mod – binders of NR3A ligand-binding domain, primary screen, biophysical, differential scanning fluorimetry, uHTS | Glutamate receptor ionotropic, NMDA 3A (GRIN3A) ligand-binding domain | NR3A LBD differential scanning fluorimetry, Tm shift; 0% = protein alone, 100% = glycine-bound protein | Tm shift relative to glycine control, % at 25 µM | hit rate 2.5% among 340,000 | AID 1259313, 2017;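 active = melting temperature shift of at least 10% of the positive control shift, at one fixed dose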
MPTP block – mitochondrial permeability transition pore inhibitors, primary screen, biochemical, isolated mouse mitochondria, absorbance; Ca2+ swelling absorbance, 30 min; AID 602449, 2012; hit rate 1.4% among 360,000; inhibition, % at 10 µM;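 active = inhibition of 50% or more, scaled per plate between neutral and stimulator controls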;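 note: 0% = DMSO wells given calcium and 100% = 1 mM EGTA wells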
Myeloid diff 2 – induction of myeloid progenitor differentiation, primary screen, cell-based, flow cytometry, MLPCN library | ER-HoxA9 myeloid progenitors, lysozyme-GFP differentiation | calls only at 10 µM | hit rate 1% among 360,000 | AID 624256, 2012;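 active = normalized GFP-positive differentiation at or above the plate's own cutoff, the solvent-only control mean plus 3 SD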;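 note: cells exposed to compound for four days before flow analysis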
rCAG RNA binder – binders of r(CAG) RNA repeats, primary screen, biochemical, fluorescence. hit rate 1.3% among 370,000. inhibition, % at 3 µM. r(CAG) RNA repeat, TO-PRO-1 dye displacement fluorescence;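 active = inhibition above the plate cutoff, the mean of all test compounds on that plate plus 3 SD, cut at about 35% in these data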;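 note: 0% = DMSO alone and 100% = 100 µM mitoxantrone as full dye displacement; higher means more dye released from RNA so lower well fluorescence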
FAS-TE inh – FAS thioesterase domain inhibitors, primary screen, biochemical, fluorescence intensity, uHTS | hit rate 0.67% among 360,000 | inhibition, % at 15 µM | Fatty acid synthase (Homo sapiens), P49327 | recombinant FAS-TE, OMFH fluorogenic substrate, fluorescence endpoint;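 active = compounds whose normalised, plate-corrected inhibition of enzyme fluorescence in the single-dose primary screen is 50% or more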;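 note: 0% = DMSO with enzyme and 100% = substrate without enzyme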
* = called active by the depositor; i = inactive; ? = inconclusive; nt = not tested or not shown; + = active, no number.

SMILES | GRIN3A LBD mod | MPTP block | Myeloid diff 2 | rCAG RNA binder | FAS-TE inh
C/C(=N/NS(=O)(=O)c1ccc(Cl)cc1)c1cccc(NC(=O)c2ccc(Cl)cc2Cl)c1 | 18* | 0 | i | 18 | 16
O=C(Cc1cccs1)N=Nc1c(O)[nH]c2ccccc12 | -2 | 2 | i | 7 | -6
O=C(COc1ccc([N+](=O)[O-])cc1)Nc1ccc(NC(=O)c2ccccc2)cc1 | 13* | -1 | i | 0 | 1
O=C(Nc1nc(-c2ccccn2)cs1)c1ccc(Cl)s1 | 19* | 0 | ? | 4 | 9
O=[N+]([O-])c1ccc(/C=N/Nc2ccnc3cc(Cl)ccc23)o1 | 17* | 21 | ? | 26 | 1
CC(Oc1ccc(S(=O)(=O)N2CCCC2)cc1[N+](=O)[O-])C(=O)N(C)c1ccccc1 (stereo not given) | 0 | -2 | i | -5 | -1
O=C(NCc1ccc(C(=O)N2CCCC2)cc1)c1cccc(Br)c1 | nt | nt | nt | 2 | nt
FC(F)C(F)(F)Oc1cccc(-c2n[nH]c(=S)n2Cc2ccccc2)c1 | 21* | -1 | i | 12 | 7
O=C(O)c1ccc(C(S(=O)(=O)c2ccccc2)S(=O)(=O)c2ccccc2)cc1 | nt | 0 | i | 2 | -10
Cc1[nH]n(C(N)=S)c(=O)c1N=Nc1cc(C(F)(F)F)ccc1Cl | 12* | 5 | i | 8 | -1
CCCc1cc(-c2ccc3c(c2)COc2c4ccccc4nn2-3)on1 | -2 | 1 | i | 6 | 14
Cc1cc(N2CCN(C(=O)c3ccco3)CC2)n2nc(-c3cccc(F)c3)cc2n1 | -2 | -1 | + | 4 | 11
COc1cccc(NC(=S)NCCC(c2ccccc2)c2ccccc2)c1 | 8 | 4 | i | -3 | 21
COc1ccc(C(=O)CSC(=S)N2CCCCC2)cc1 | nt | -1 | i | nt | 2
O=C(CCN1C(=O)/C(=C/c2cccs2)SC1=S)Nc1ccc(O)cc1 | 22* | 3 | i | 13 | -5
Cc1ccc(S(=O)(=O)n2c3ccc(Cl)cc3c3nc(C)sc32)cc1 | 27* | 3 | i | 7 | 42
Cc1cc(C)nc(NC(=NCCc2c[nH]c3ccccc23)NC(=O)Nc2ccccc2)n1 | 10* | 6 | i | 8 | 23
Cc1cc2c(c(=O)o1)[C@@]1(C(=O)N(C)c3ccccc31)C1=C(CC(C)(C)CC1=O)O2 | nt | nt | nt | 1 | nt
CC1CCN(c2ccc3nnc(CCC(=O)Nc4cccc(F)c4)n3n2)CC1 | -4 | 0 | i | 1 | 9
Fc1ccc(-c2nc3nc4ccccc4nc3n2Cc2ccco2)cc1 | 21* | -2 | i | 2 | 10
O=C(Oc1c(CN2CCOCC2)cc(Cl)c2cccnc12)c1ccc(F)cc1 | -2 | -6 | + | -3 | 5
CCC(Oc1ccccc1)C(=O)Nc1nnc(C)s1 (stereo not given) | -1 | -2 | i | 2 | 0
Cc1cc(N/N=C/c2ccccc2O)c2ccccc2n1 | -8 | 13 | i | 16 | 4
C=CCc1cccc(/C=N/NC(=O)CCC(=O)Nc2ccc(F)cc2)c1O | -7 | 9 | + | 2 | 13
C/C(=N\NC(=O)c1ccccc1O)c1ccc(NC(=O)c2ccccc2)cc1 | 11* | -1 | i | -1 | -4
SMILES | GRIN3A LBD mod | MPTP block | Myeloid diff 2 | rCAG RNA binder | FAS-TE inh
COc1cccc(Cn2c(=S)[nH]c3ccc(N4CCOCC4)cc3c2=O)c1 | 22* | 4 | i | 14 | -11
CC(=O)c1cccc(NC(=O)CSc2ccc(-c3ccco3)nn2)c1 | 0 | -1 | i | 26 | 1
COc1ccc(N2CCN(Cc3nc4c(c(=O)[nH]c(=O)n4C)n3Cc3cccc(Cl)c3)CC2)cc1 | -1 | -1 | + | 3 | 22
COc1ccc(N2C(=O)C(Cl)=C(Oc3cccc(OC)c3)C2=O)cc1 | -3 | 1 | i | nt | 52*
O=C(NCc1ccc2c(c1)OCO2)c1ccc(Cl)c(S(=O)(=O)NCc2ccccc2)c1 | -3 | 0 | i | 2 | 12
CCOc1ccccc1N1CC(C(=O)N(Cc2nnc(-c3ccccc3Cl)o2)C2CC2)CC1=O (stereo not given) | 0 | -1 | i | -8 | -3
Cn1c(-c2ccccc2[N+](=O)[O-])[n+](C)c2ccccc21 | -1 | 3 | + | -1 | -4
Nc1nonc1-n1nnc(C(=O)N/N=C/c2ccccc2Cl)c1COc1ccc(F)cc1 | 23* | 9 | i | 5 | 29
COc1ccc(CC(=O)Nc2ccc(N3CCCC3)c(C)c2)cc1 | -2 | 2 | nt | 7 | 4
O=C(CCc1nnc(Cc2c[nH]c3ccccc23)o1)NCCC1CCCCO1 (stereo not given) | nt | 0 | + | 1 | -10
Cc1cc(=O)[nH]c(-c2ccccc2O)n1 | 1 | -1 | i | nt | -7
COc1cc(/C=C2\SC(=S)N(NS(=O)(=O)c3ccccc3)C2=O)ccc1O | -3 | 9 | i | 19 | -9
Cc1nn(-c2ccccc2)cc1C(c1c(N)[nH]c(=S)[nH]c1=O)c1c(N)[nH]c(=S)[nH]c1=O | 16* | 1 | i | 9 | -1
CSc1nc2ccccc2cc1/C=C(\C#N)c1cccc(C)c1 | 0 | 14 | ? | -1 | 21
O=c1[nH]c(C2CCN(S(=O)(=O)c3ccc(S(=O)(=O)NC4CC4)cc3)CC2)nc2c1nnn2Cc1ccc(F)cc1 | 10* | 1 | nt | 9 | -6
Cc1ccc(C(=O)C2CCN(CC(=O)N3CCCC3)CC2)cc1 | nt | nt | nt | 4 | nt
CC(C)CC(=O)N1CC=CC[C@@H](c2ccc(Cl)cc2)N(Cc2ccc(Cl)cc2)C(=O)[C@@H]1Cc1ccccc1 | 12* | 6 | i | 12 | 28
CCOC(=O)CCCCC(=O)c1[nH]c(=O)[nH]c1CSc1nc(-c2ccccc2)c(C#N)c(=O)[nH]1 | -7 | 2 | i | 56* | -2
CC(C)OC(=O)c1ccc(NC(=O)Cn2c(-c3nonc3N)nc3ccccc32)cc1 | 19* | 2 | i | 25 | 0
Cc1ccccc1C(=O)Nc1ccc(C(=O)N/N=C/c2ccc(O)cc2)cc1 | 28* | 1 | i | 6 | -1
COc1cccc(CNCCO)c1OCc1ccccc1Cl | 1 | 0 | i | 3 | -9
COC(=O)[C@]12C=CCN1[C@@H](c1ccc(OC)c(OC)c1)c1c(c3ccccc3n1S(=O)(=O)c1ccc(C)cc1)C2 | nt | nt | nt | 10 | nt
Nn1c(SCC(=O)N2c3ccccc3Sc3ccc(Cl)cc32)nnc1-c1n[nH]c2c1CCC2 | nt | nt | nt | 8 | nt
Cc1cc(Nc2ccccc2Cl)nc(-c2ccccc2O)n1 | 1 | 1 | i | 6 | 26
Cc1cc(C(=O)Nc2cccc3c2O[C@@H](CN(C)S(C)(=O)=O)[C@H](C)CN([C@@H](C)CO)C3=O)n(C)n1 | 3 | 0 | i | 0 | -16
CCOc1cc(S(=O)(=O)NCCN2CCOCC2)c(C)cc1C | 11* | 0 | i | -4 | -5
Cc1ccc(C2=NN(C(=O)CSc3nccn3C)C(c3ccco3)C2)cc1 (stereo not given) | 1 | 1 | + | -8 | -8
